# Measurements published in the supplement of paper PMC12282887.
# ± gives the standard deviation of the averaged measurements.
# What was measured:
# Assay in all cases: promoter activity interaction Z-score (Lux/OD deviation from empty-vector control); higher = stronger promoter induction by the compound
# [1] = test system: E. coli BW25113 acrABp lux reporter
# Outline: (§1)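 Reporter strains of E. coli BW25113 grew at 37°C in 40 µl LB Lennox in 384-well plates. Readings of OD600 and luminescence were taken every 30 min over 12 h, integrated over 0–8 h (wild type) or 1–9 h (deletion strains), and wells below 10% of the median growth value were excluded. Scores are Z-transformed residuals of growth-normalised luminescence from a fit against a control.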
# [2] = test system: E. coli BW25113 micFp lux reporter
# Outline: as §1
# [3] = test system: E. coli BW25113 ompFp lux reporter
# Outline: as §1
# [4] = test system: E. coli BW25113 robp lux reporter
# Outline: as §1
# [5] = test system: E. coli BW25113 soxSp lux reporter
# Outline: as §1
# [6] = test system: E. coli BW25113 tolCp lux reporter
# Outline: as §1
# [7] = 0.0054 µg/ml, genetic background: wild type
# [8] = 0.0054 µg/ml, genetic background: ΔmarA
# [9] = 0.0054 µg/ml, genetic background: Δrob
# [10] = 0.0054 µg/ml, genetic background: ΔsoxS
# [11] = 0.011 µg/ml, genetic background: wild type
# [12] = 0.011 µg/ml, genetic background: ΔmarA
# [13] = 0.011 µg/ml, genetic background: Δrob
# [14] = 0.011 µg/ml, genetic background: ΔsoxS
# [15] = 0.022 µg/ml, genetic background: wild type
# [16] = 0.022 µg/ml, genetic background: ΔmarA
# [17] = 0.022 µg/ml, genetic background: Δrob
# [18] = 0.022 µg/ml, genetic background: ΔsoxS
# [19] = 0.044 µg/ml, genetic background: wild type
compound,measurement,setting,value
C[C@H]1[C@H](NC(=O)/C(=N\OC(C)(C)C(=O)O)c2csc(N)n2)C(=O)N1S(=O)(=O)O [Aztreonam],promoter activity interaction Z-score,[1]; [7],-0.253 ± 0.084
same,promoter activity interaction Z-score,[1]; [8],-0.209 ± 1.9
same,promoter activity interaction Z-score,[1]; [9],-0.333 ± 0.022
same,promoter activity interaction Z-score,[1]; [10],-0.321 ± 0.053
same,promoter activity interaction Z-score,[1]; [11],0.0466 ± 0.11
same,promoter activity interaction Z-score,[1]; [12],1.29 ± 1.5
same,promoter activity interaction Z-score,[1]; [13],-0.509 ± 0.068
same,promoter activity interaction Z-score,[1]; [14],-0.163 ± 0.42
same,promoter activity interaction Z-score,[1]; [15],-0.332 ± 0.23
same,promoter activity interaction Z-score,[1]; [16],0.66 ± 1.8
same,promoter activity interaction Z-score,[1]; [17],-0.535 ± 0.26
same,promoter activity interaction Z-score,[1]; [18],-0.424 ± 0.41
same,promoter activity interaction Z-score,[2]; [7],-0.16 ± 0.07
same,promoter activity interaction Z-score,[2]; [8],0.09 ± 0.019
same,promoter activity interaction Z-score,[2]; [9],-0.0804 ± 0.089
same,promoter activity interaction Z-score,[2]; [10],-0.271 ± 0.15
same,promoter activity interaction Z-score,[2]; [11],0.0711 ± 0.15
same,promoter activity interaction Z-score,[2]; [12],0.045 ± 0.1
same,promoter activity interaction Z-score,[2]; [13],-0.174 ± 0.022
same,promoter activity interaction Z-score,[2]; [14],0.375 ± 0.11
same,promoter activity interaction Z-score,[2]; [15],-0.368 ± 0.07
same,promoter activity interaction Z-score,[2]; [16],0.0282 ± 0.096
same,promoter activity interaction Z-score,[2]; [17],-0.184 ± 0.33
same,promoter activity interaction Z-score,[2]; [18],-0.331 ± 0.2
same,promoter activity interaction Z-score,[3]; [7],0.304 ± 0.71
same,promoter activity interaction Z-score,[3]; [8],1.01 ± 0.48
same,promoter activity interaction Z-score,[3]; [9],0.73 ± 0.63
same,promoter activity interaction Z-score,[3]; [10],-0.689 ± 0.21
same,promoter activity interaction Z-score,[3]; [11],0.141 ± 0.14
same,promoter activity interaction Z-score,[3]; [12],1.02 ± 0.8
same,promoter activity interaction Z-score,[3]; [13],-0.364 ± 0.87
same,promoter activity interaction Z-score,[3]; [14],0.129 ± 0.2
same,promoter activity interaction Z-score,[3]; [15],-0.19 ± 0.57
same,promoter activity interaction Z-score,[3]; [16],1.43 ± 0.23
same,promoter activity interaction Z-score,[3]; [17],-0.565 ± 1.7
same,promoter activity interaction Z-score,[3]; [18],-0.303 ± 0.73
same,promoter activity interaction Z-score,[4]; [7],-0.543 ± 0.46
same,promoter activity interaction Z-score,[4]; [8],1.13 ± 0.88
same,promoter activity interaction Z-score,[4]; [9],-0.203 ± 0.46
same,promoter activity interaction Z-score,[4]; [10],-1.41 ± 0.17
same,promoter activity interaction Z-score,[4]; [11],0.385 ± 0.037
same,promoter activity interaction Z-score,[4]; [12],1.33 ± 2
same,promoter activity interaction Z-score,[4]; [13],-0.405 ± 0.69
same,promoter activity interaction Z-score,[4]; [14],-0.722 ± 0.24
same,promoter activity interaction Z-score,[4]; [15],-0.69 ± 0.072
same,promoter activity interaction Z-score,[4]; [16],-0.124 ± 0.43
same,promoter activity interaction Z-score,[4]; [17],-1.16 ± 1.2
same,promoter activity interaction Z-score,[4]; [18],-1.07 ± 0.27
same,promoter activity interaction Z-score,[5]; [7],0.278 ± 0.064
same,promoter activity interaction Z-score,[5]; [8],0.333 ± 0.11
same,promoter activity interaction Z-score,[5]; [9],-0.00514 ± 0.076
same,promoter activity interaction Z-score,[5]; [10],-0.126 ± 0.11
same,promoter activity interaction Z-score,[5]; [11],0.305 ± 0.13
same,promoter activity interaction Z-score,[5]; [12],0.172 ± 0.0071
same,promoter activity interaction Z-score,[5]; [13],-0.21 ± 0.25
same,promoter activity interaction Z-score,[5]; [14],0.164 ± 0.46
same,promoter activity interaction Z-score,[5]; [15],0.0318 ± 0.13
same,promoter activity interaction Z-score,[5]; [16],0.1912 ± 0.0014
same,promoter activity interaction Z-score,[5]; [17],-0.194 ± 0.19
same,promoter activity interaction Z-score,[5]; [18],-0.106 ± 0.33
same,promoter activity interaction Z-score,[5]; [19],-0.0693 ± 0.29
same,promoter activity interaction Z-score,[6]; [7],-0.174 ± 0.12
same,promoter activity interaction Z-score,[6]; [8],0.0726 ± 0.53
same,promoter activity interaction Z-score,[6]; [9],-0.67 ± 1.8
same,promoter activity interaction Z-score,[6]; [10],-1.94 ± 0.062
same,promoter activity interaction Z-score,[6]; [11],0.647 ± 0.59
same,promoter activity interaction Z-score,[6]; [12],-0.497 ± 0.27
same,promoter activity interaction Z-score,[6]; [13],-0.241 ± 1
same,promoter activity interaction Z-score,[6]; [14],-0.196 ± 0.045
same,promoter activity interaction Z-score,[6]; [15],0.105 ± 0.69
same,promoter activity interaction Z-score,[6]; [16],-0.22 ± 1.1
same,promoter activity interaction Z-score,[6]; [17],1.61 ± 1
same,promoter activity interaction Z-score,[6]; [18],-0.251 ± 0.32
same,promoter activity interaction Z-score,[6]; [19],-1.04
